In PubChem BioAssay:
Results filed as inconclusive are left out. The source made the active and inactive calls. Unless noted, no rule for the calls is given here.

Assays:
[1] = circadian clock period modulators, cell-based, LOPAC library, luminescence reporter (AID 2774); details: circadian reporter cells, at 7 µM, actives lie on both sides;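 also: values are relative to mean of DMSO wells on each plate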
[2] = test system: Hepatitis C virus NS3 helicase; assay: HCV NS3 helicase inhibitors, primary screen, biochemical, fluorescence polarization, LOPAC1280 library (AID 687035; in the data active = inhibition above about 37%); details: Purified HCV NS3 helicase, Cy5-dT15 ssDNA binding fluorescence polarization; stronger effect = higher value; concentration not given here
[3] = Cy5 fluorescence quenching or enhancement artefacts, artefact control for HCV NS3 helicase inhibitor project, biochemical, LOPAC1280 (AID 687037); details: Cy5-DNA-NS3h complex fluorescence interference counterscreen
[4] = target: ATP-dependent translocase ABCB1 (Homo sapiens) (UniProt P08183); assay: MDR1 (ABCB1) efflux transporter inhibition, cell-based (AID 377; in the data active = fluorescence slope change above about 50%); details: MDR1-expressing cells, fluorescent substrate accumulation slope; stronger effect = higher value; concentration not given here
[5] = hESC survival regulators, cell-based (AID 493140); details: human embryonic stem cell survival screen; stronger effect = higher value;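 also: cells exposed to compounds for four days before counting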
[6] = liver-stage malaria parasite growth inhibition, primary screen, cell-based, HepG2, luciferase luminescence, HepG2 viability (AID 624349; in the data active = parasite load remaining mostly below about 12%, no sharp cut-off; inactive = mostly above about 10%;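 also: 100% = mean of DMSO negative control wells on the same plate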); details: P. berghei liver stage in HepG2, luciferase luminescence, concentration not given here; parasite load remaining: stronger effect = lower value; viability: measured here: HepG2 viability without parasites

Sequence of ATP-dependent translocase ABCB1 (Homo sapiens) (P08183 whole entry, looked up): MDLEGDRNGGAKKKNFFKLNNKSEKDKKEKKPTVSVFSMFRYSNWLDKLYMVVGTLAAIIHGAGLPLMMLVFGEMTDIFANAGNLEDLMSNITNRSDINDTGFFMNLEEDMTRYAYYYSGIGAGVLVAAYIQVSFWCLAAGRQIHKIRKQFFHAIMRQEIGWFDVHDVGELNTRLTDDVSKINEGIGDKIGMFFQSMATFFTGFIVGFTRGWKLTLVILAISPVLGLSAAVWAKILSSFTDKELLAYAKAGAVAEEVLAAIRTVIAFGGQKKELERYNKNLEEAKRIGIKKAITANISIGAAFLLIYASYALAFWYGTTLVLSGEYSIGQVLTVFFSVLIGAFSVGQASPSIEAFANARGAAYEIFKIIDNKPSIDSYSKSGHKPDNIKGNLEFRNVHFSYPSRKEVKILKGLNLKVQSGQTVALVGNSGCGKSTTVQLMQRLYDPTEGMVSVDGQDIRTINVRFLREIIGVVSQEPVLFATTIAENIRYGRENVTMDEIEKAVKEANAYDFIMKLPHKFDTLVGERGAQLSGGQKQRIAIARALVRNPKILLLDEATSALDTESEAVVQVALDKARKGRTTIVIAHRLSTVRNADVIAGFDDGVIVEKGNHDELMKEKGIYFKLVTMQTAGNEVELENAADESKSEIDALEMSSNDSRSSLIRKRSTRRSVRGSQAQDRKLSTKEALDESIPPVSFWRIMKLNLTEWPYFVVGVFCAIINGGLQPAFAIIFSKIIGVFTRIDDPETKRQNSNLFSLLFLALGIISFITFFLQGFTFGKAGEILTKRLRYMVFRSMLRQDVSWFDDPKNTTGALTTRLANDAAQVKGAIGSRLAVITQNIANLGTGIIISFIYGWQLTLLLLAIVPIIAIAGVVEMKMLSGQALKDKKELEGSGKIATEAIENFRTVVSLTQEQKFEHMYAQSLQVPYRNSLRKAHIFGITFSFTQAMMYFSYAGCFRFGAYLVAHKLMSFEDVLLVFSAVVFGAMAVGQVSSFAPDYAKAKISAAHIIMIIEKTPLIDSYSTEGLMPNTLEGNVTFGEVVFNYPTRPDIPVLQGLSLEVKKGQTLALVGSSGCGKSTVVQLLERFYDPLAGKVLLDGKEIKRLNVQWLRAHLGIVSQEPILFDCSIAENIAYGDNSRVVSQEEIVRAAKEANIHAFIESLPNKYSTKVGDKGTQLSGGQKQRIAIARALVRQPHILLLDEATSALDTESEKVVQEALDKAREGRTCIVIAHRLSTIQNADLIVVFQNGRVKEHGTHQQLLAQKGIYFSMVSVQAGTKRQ

SMILES: O=C(O)CCCCCC[C@H]1C(=O)NC(=O)N1CC[C@@H](O)C1CCCCC1
- period change [1]: 0.18 h (inactive)

SMILES: Cc1ccccc1CNc1ncnc2c1ncn2C1OC(CO)C(O)C1O (stereo not drawn)
- period change [1]: -0.235 h (inactive)

SMILES: O=S(=O)(O)C1CCNCC1
- period change [1]: 0.07 h (inactive)

SMILES: C[N+](C)(CCCCCC[N+](C)(C)CCCN1C(=O)c2cccc3cccc(c23)C1=O)CCCN1C(=O)c2cccc3cccc(c23)C1=O
- period change [1]: -0.055 h (inactive)

SMILES: CC(C)C[C@H](N)CSSC[C@@H](N)CC(C)C
- period change [1]: -0.095 h (inactive)

SMILES: CN1CCc2c(cc(O)c(O)c2Cl)C(c2cccc(Cl)c2)C1 (stereo not drawn)
- period change [1]: 0.165 h (inactive)

SMILES: NC(N)=NCCSSCCN=C(N)N
- period change [1]: 0.065 h (inactive)

SMILES: C[C@@H](NC(=O)/C(C#N)=C/c1ccc(O)c(O)c1)c1ccccc1
- period change [1]: 0.095 h (inactive)

SMILES: CCCNC[C@H](O)COc1ccccc1C(=O)CCc1ccccc1
- period change [1]: 0.08 h (inactive)

SMILES: CCCC(=O)NCCc1c2n(c3ccc(OC)cc13)Cc1ccccc1-2
- period change [1]: 0.125 h (inactive)

SMILES: N#C/C(=C\c1c[nH]c2ccccc12)C(=O)c1ccc(O)c(O)c1
- period change [1]: 0.275 h (inactive)

SMILES: NCCCCNS(=O)(=O)c1cccc2c(Cl)cccc12
- period change [1]: 0.09 h (inactive)

SMILES: CCn1cc(C(=O)O)c(=O)c2ccc(Cc3ccccc3)nc21
- period change [1]: -0.035 h (inactive)

SMILES: COc1cc2nc(N3CC=[N+](C(=O)c4ccco4)CC3)nc(N)c2cc1OC
- period change [1]: 0.01 h (inactive)

SMILES: Cc1ccc(C(=O)O[C@H](C(=O)O)[C@H](OC(=O)c2ccc(C)cc2)C(=O)O)cc1 (tested in a mixture with another compound)
- period change [1]: -0.105 h (inactive)

SMILES: COc1ccc(CCNC[C@@H](O)c2ccc(O)cc2)cc1OC
- period change [1]: 0.05 h (inactive)

SMILES: CNC(=O)[C@H]1O[C@@H](n2cnc3c(N)ncnc32)C(O)[C@H]1O (stereo partly drawn)
- period change [1]: 0.045 h (inactive)

SMILES: COc1ccccc1N1CCN(CCCCNS(=O)(=O)c2cccc3c(N(C)C)cccc23)CC1
- period change [1]: 0.125 h (inactive)

SMILES: COc1ccc2c(c1)c(CC(=O)O)c(C)n2Cc1ccc(F)cc1
- period change [1]: -0.005 h (inactive)

SMILES: CCNC(=O)C1OC(n2cnc3c(NCc4ccccc4)ncnc32)C(O)C1O (stereo not drawn)
- period change [1]: 0.1 h (inactive)

SMILES: CCCn1c(=O)c2[nH]c(-c3ccc(OCC(=O)NCCN)cc3)nc2n(CCC)c1=O
- period change [1]: -0.09 h (inactive)
- inhibition [2]: -2% (inactive)
- fluorescence ratio (interference) [3]: 1 (inactive)

SMILES: CCCCCCCCCCCCCCCCOCC(COCC(F)(F)F)OP(=O)(O)OCO (stereo not drawn)
- period change [1]: 0.01 h (inactive)

SMILES: On1ccccc1=S
- fluorescence slope change [4]: 9% (inactive)

SMILES: CCN1CCC[C@H]1CNC(=O)c1c(OC)ccc(I)c1O
- period change [1]: 0.025 h (inactive)

SMILES: CC(C)[C@@H]1NC(=O)[C@H](CCCCN)NC(=O)[C@@H](Cc2c[nH]c3ccccc23)NC(=O)[C@H](Cc2ccc(O)cc2)NC(=O)[C@H](C)N(C)C(=O)[C@H](Cc2ccccc2)NC1=O
- period change [1]: -0.2 h (inactive)

SMILES: CC(COc1ccc(/C=C/c2ccccc2)cc1)[N+](C)(C)C (stereo not drawn)
- period change [1]: -0.13 h (inactive)
- inhibition [2]: -1% (inactive)
- fluorescence ratio (interference) [3]: 1 (inactive)

SMILES: COc1ccccc1N1CCN(CCN(C(=O)c2ccc(I)cc2)c2ccccn2)CC1
- period change [1]: 0.08 h (inactive)
- inhibition [2]: -4% (inactive)
- fluorescence ratio (interference) [3]: 0.9 (inactive)

SMILES: COc1cc(C(O)CO)ccc1O (stereo not drawn) (tested in a mixture with another compound)
- period change [1]: 0.16 h (inactive)

SMILES: CC(=O)NCCc1ccc(O)c(O)c1
- period change [1]: -0.045 h (inactive)

SMILES: O=C(O)[C@@H]1C[C@@H](C(=O)O)N1
- period change [1]: -0.1 h (inactive)
- inhibition [2]: -1% (inactive)
- fluorescence ratio (interference) [3]: 1 (inactive)

SMILES: Nc1ccc(S(=O)(=O)Nc2ccc3nccnc3c2)cc1
- fluorescence slope change [4]: 6.1% (inactive)

SMILES: COc1cc(OC)cc(C(CNc2ncnc3c2ncn3[C@@H]2O[C@H](CO)[C@H](O)C2O)c2ccccc2C)c1 (stereo partly drawn)
- period change [1]: -0.11 h (inactive)

SMILES: O=C(O)CCCC[C@@H]1SCC2NC(=O)NC21 (stereo partly drawn)
- fluorescence slope change [4]: 79.8% (active)

SMILES: C[N+](C)(C)CCC(=O)c1cccc2ccccc12
- period change [1]: -0.475 h (inactive)

SMILES: Ic1ccc(N2CCN(Cc3c[nH]c4ncccc34)CC2)cc1
- period change [1]: 0.1 h (inactive)
- inhibition [2]: 6% (inactive)
- fluorescence ratio (interference) [3]: 0.9 (inactive)

SMILES: CCCCN1CCC(n2c(=O)[nH]c3ccccc32)CC1
- period change [1]: -0.16 h (inactive)
- inhibition [2]: -2% (inactive)
- fluorescence ratio (interference) [3]: 1 (inactive)

SMILES: CCCCC#Cc1nc(N)c2ncn([C@@H]3O[C@H](C(=O)NCC)[C@@H](O)[C@H]3O)c2n1
- period change [1]: -0.015 h (inactive)

SMILES: CCCCCCCCCCCCCCCCCCNC(=O)OCC(COP(=O)([O-])OCC[n+]1ccsc1)OC (stereo not drawn)
- period change [1]: -0.05 h (inactive)
- inhibition [2]: 0% (inactive)
- fluorescence ratio (interference) [3]: 1 (inactive)

SMILES: CN1C2CCC1CC(NC(=O)c1nn(C)c3ccccc13)C2 (stereo not drawn)
- period change [1]: 0.265 h (inactive)

SMILES: COC(=O)c1c(-c2cc(OC)c(OC)c(OC)c2)c2ccc(OCc3ccccn3)cc2c(=O)n1-c1ccc(N)cc1
- period change [1]: 0.015 h (inactive)

SMILES: Cc1c(C)c2c(c(C)c1O)CCC(C)(CN1CCN(c3cc(N4CCCC4)nc(N4CCCC4)n3)CC1)O2 (stereo not drawn)
- period change [1]: 0.14 h (inactive)

SMILES: COc1cc2nc(N3CCN(C(=O)OCc4ccccc4)C(C(=O)NC(C)(C)C)C3)nc(N)c2cc1OC (stereo not drawn)
- period change [1]: 0.085 h (inactive)
- inhibition [2]: -3% (inactive)
- fluorescence ratio (interference) [3]: 1 (inactive)

SMILES: NCCNC(=O)c1ncsc1-c1cccc(F)c1
- period change [1]: 0.08 h (inactive)
- inhibition [2]: -3% (inactive)
- fluorescence ratio (interference) [3]: 1 (inactive)

SMILES: CC[C@H]1OC(=O)[C@H](C)[C@@H](OC2CC(C)(OC)C(O)C(C)O2)[C@H](C)[C@@H](OC2OC(C)CC(N(C)C)C2O)[C@@H](C)C[C@](C)(O)[C@@H]2N[C@H](COCCOC)O[C@H]([C@H]2C)[C@]1(C)O (stereo partly drawn)
- fluorescence slope change [4]: 59.6% (active)

SMILES: N=C1Sc2ccccc2C2=NCCCN12
- period change [1]: -0.035 h (inactive)

SMILES: CCCn1c(=O)c2[nH]c(-c3ccc(OCC(=O)Nc4ccc(C#N)cc4)cc3)nc2n(CCC)c1=O
- period change [1]: 0.13 h (inactive)

SMILES: CCN(CC)C(C)C(=O)N1c2ccccc2Sc2ccccc21 (stereo not drawn)
- period change [1]: 0.095 h (inactive)

SMILES: O=S(=O)(O)CCN1CCN(CCO)CC1
- fluorescence slope change [4]: 26.7% (inactive)

SMILES: CN1CCc2cc(O)c(O)cc2C(c2ccccc2)C1 (stereo not drawn)
- period change [1]: 0.07 h (inactive)
- inhibition [2]: -5% (inactive)
- fluorescence ratio (interference) [3]: 1 (inactive)

SMILES: OC[C@H]1O[C@@H](n2cnc3c(Nc4ccccc4)ncnc32)C(O)[C@H]1O (stereo partly drawn)
- period change [1]: -0.12 h (inactive)

SMILES: C/C=C1\C(=O)CC2C3CCC4=CC(=O)CC[C@]4(C)C3CC[C@]12C (stereo partly drawn)
- period change [1]: 0.03 h (inactive)

SMILES: NCC1OC(OC2C(N)CC(N)C(O)C2O[C@@H]2O[C@H](CO)[C@H](OC3OC(CN)C(O)C(O)C3N)C2O)C(N)C(O)C1O (stereo partly drawn)
- fluorescence slope change [4]: 78.1% (active)

SMILES: NC(=S)NCCCC(N)C(=O)O (stereo not drawn)
- period change [1]: -0.05 h (inactive)

SMILES: N[C@H](CCC(=O)NCS(=O)(=O)O)C(=O)O
- period change [1]: 0.005 h (inactive)

SMILES: NC(=NCCC[C@H](N)C(=O)O)NO
- period change [1]: -0.09 h (inactive)

SMILES: OC[C@H]1O[C@@H](n2cnc3c(N[C@H]4CC5CCC4C5)ncnc32)[C@H](O)[C@@H]1O (stereo partly drawn)
- period change [1]: -0.33 h (inactive)

SMILES: CCCCN1CCC(COC(=O)c2cc(Cl)c(N)c3c2OCCO3)CC1
- period change [1]: -0.095 h (inactive)

SMILES: O=C(O)/C=C/C(O)c1ccc(Cl)cc1 (stereo not drawn)
- period change [1]: 0.15 h (inactive)
- inhibition [2]: 1% (inactive)
- fluorescence ratio (interference) [3]: 1 (inactive)

SMILES: O=C(O)[C@@H]1C[C@H](C(=O)O)N1
- period change [1]: -0.02 h (inactive)
- inhibition [2]: -1% (inactive)
- fluorescence ratio (interference) [3]: 1.1 (inactive)

SMILES: CC(=O)S[C@@H]1CC2=CC(=O)CC[C@]2(C)[C@H]2CC[C@@]3(C)[C@@H](CC[C@]34CCC(=O)O4)[C@H]12
- fluorescence slope change [4]: 162% (active)

SMILES: Nc1cccc2c1C(=O)c1cccc(N)c1C2=O
- fluorescence slope change [4]: 105% (active)

SMILES: NCC1OC(OC2C(N)CC(N)C(OC3OC(CO)C(O)C(N)C3O)C2O)C(O)C(O)C1O (stereo not drawn)
- fluorescence slope change [4]: 9.9% (inactive)
- survival [5]: 5.58 (inactive)
- parasite load remaining [6]: 77.1% (inactive)
- viability [6]: 78.9%

SMILES: COc1ccc([C@@H]2CC(=O)c3c(O)cc(O[C@@H]4OC(CO[C@@H]5OC(C)[C@H](O)[C@H](O)C5O)[C@@H](O)[C@@H](O)C4O)cc3O2)cc1O (stereo partly drawn)
- fluorescence slope change [4]: 9.9% (inactive)
- survival [5]: 9.92 (inactive)
- parasite load remaining [6]: 71.5% (inactive)
- viability [6]: 80.9%

SMILES: COc1cc([C@@H]2c3cc4c(cc3[C@@H](O[C@@H]3O[C@@H]5CO[C@@H](C)O[C@H]5[C@H](O)[C@H]3O)C3COC(=O)[C@@H]32)OCO4)cc(OC)c1O (stereo partly drawn)
- fluorescence slope change [4]: 20.9% (inactive)
- survival [5]: 0.25 (inactive)
- parasite load remaining [6]: 64.7% (inactive)
- viability [6]: 83.1%

SMILES: CCC(=O)OC1C(C)OC(OC2C(C)OC(O[C@H]3[C@@H](CC=O)C[C@@H](C)[C@@H](O)/C=C/C=C/C[C@@H](C)OC(=O)C[C@@H](OC(=O)CC)[C@@H]3OC)C(O)C2N(C)C)CC1(C)O (stereo partly drawn)
- fluorescence slope change [4]: 72% (active)
- survival [5]: 16.6 (inactive)
- parasite load remaining [6]: 77.4% (inactive)
- viability [6]: 89%

SMILES: C=C1CC23CC4C5[C@@]6(C)C[C@H](OC(=O)c7ccccc7)[C@@H](OC(C)=O)[C@@]57C2[C@H](OC(C)=O)[C@@H]1[C@H](O)[C@H]3[C@H]7N4C6
- fluorescence slope change [4]: 12.6% (inactive)
- survival [5]: 4.92 (inactive)
